# Tested on: T1, ASK1
# T1 construct: gene MAP3K5
# Details: concentration: 1 μM, replicates: in singlicate; n = 1
# 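Note: KINOMEscan kinase panel screen.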
row,Structure (SMILES),%Inh
1,Cc1c2ccc(N(C)c3ccnc(Nc4cccc(S(N)(=O)=O)c4)n3)cc2nn1Cc1ccccc1.Cl.Cl [GW787226],0%
2,Fc1ccc(-c2ncn(CCCN3CCOCC3)c2-c2cccnc2)cc1 [SB-211743],0%
3,COc1ccc(Nc2ncc(C#N)c(Nc3ccccc3C(N)=O)n2)cc1N1CCN(C)CC1.Cl [GSK1558669],0%
4,O=c1cc(N2CCOCC2)nc2n(Cc3cccc4ccccc34)ccn12 [GSK2333389],0%
5,CCc1nc(-c2cccc(C)c2)c(-c2ccnc(NCc3ccccc3)c2)s1,0%
6,O=C(NCCNc1ccnc(Nc2ccc(F)cc2)n1)c1cc2ccccc2s1 [GSK1379874],1%
7,O=C(NCCNc1ccnc(Nc2ccc(F)cc2)n1)Nc1ccccc1F [GSK1379880],1%
8,CN(C(=O)c1ccc(-c2cc(-c3c[nH]nc3-c3ccccn3)ccn2)cc1)C1CCOCC1 [GW810083],44%
9,O=C(Nc1n[nH]c2cc(-c3cccc(F)c3)ccc12)C1CC1 [SB-735464],0%
10,Cc1nnc(-c2ccc(C)c(-c3ccc(C(=O)Nc4ccc(NS(C)(=O)=O)cc4)cc3)c2)o1 [GW702865],0%
11,COc1ccc(S(=O)(=O)NC2CCN(c3cc(C)nc(Nc4cccc(C#N)c4)n3)CC2)cc1.O=C(O)C(F)(F)F [GSK1653539],0%
12,O=C(NOCC1CC1)c1ccc(F)c(F)c1Nc1ccc(I)cc1Cl,0%
13,COc1cc2c(cc1OC[C@@H](O)CO)ncc1c3ccc(C#N)cc3[nH]c21,0%
14,NS(=O)(=O)CCc1cccc(Nc2nccc(-c3c(-c4cccc(NC(=O)c5c(F)cccc5F)c4)nn4ccccc34)n2)c1 [GSK336735],2%
15,COc1ccc(CNC(=O)NC2CCN(c3ccnc(Nc4ccc(OC)cc4)n3)C2)cc1 (stereo not shown) [GSK1379727],0%
16,c1ccc(-c2cc(-c3c[nH]nc3-c3ccccn3)ccn2)cc1 [GW576604],4%
17,Cn1cc(-c2ccc3c(c2)CCN3C(=O)Cc2ccccc2Cl)c2c(N)ncnc21 [GSK2608885],0%

row,Structure (SMILES),%Inh
1,Cc1nnc(-c2ccc3ncc(-c4ccc(S(C)=O)cc4)n3c2)o1 (stereo not shown),0%
2,Cc1ccc(NC(=O)c2ccnc(N3CCN(C)CC3)c2)cc1-c1ccc(C(=O)NCC2CC2)cc1 [GW775604],0%
3,CN(C1=C(c2ccccc2)C(=O)NC1=O)c1ccccc1 [SB-334860],12%
4,Cc1ccc(C(=O)NCC(N)=O)cc1-n1c(C)cc(OCc2ccc(F)cc2F)c(Br)c1=O,12%
5,NCC(NC(=O)c1cc(-c2cn[nH]c2)c(-c2ccnc3[nH]ccc23)s1)c1ccccc1.O=C(O)C(F)(F)F.O=C(O)C(F)(F)F (stereo not shown) [GSK1325775],11%
6,CNc1ncnc2[nH]ncc12 [SKF-18355],0%
7,CCCCCc1nc2c(N)ncnc2n1CCCCC [SKF-97255],0%
8,C[C@@H](Oc1cc(-n2cnc3ccc(NC(=O)NC(C)(C)C)cc32)sc1C(N)=O)c1ccccc1Cl [GSK346294],3%
9,Cl.Oc1cccc(Nc2ccnc3cc(-c4ccncc4)ccc23)c1 [GW494601],0%
10,O=C1NC(=O)C(N2CCc3ccccc32)=C1c1cccc(Cl)c1 [SB-408010],0%
11,Cc1cn2c(=O)cc(N3CCOCC3)nc2n1Cc1cccc(Cl)c1Cl [GSK2334006],1%
12,N#Cc1c(N2CCOCC2)sc(-c2ccn[nH]2)c1-c1ccc(Cl)cc1,0%
13,CC(=O)Nc1ccc(COc2ccc(Nc3ccnc4cc(-c5ccccn5)ccc34)cc2)cc1.Cl [GW440148],10%
14,O=c1cc(N2CCOCC2)nc2n(Cc3cccc(C(F)(F)F)c3)ccn12 [GSK2297543],0%
15,Fc1ccc(-c2nn3c(OCC(F)(F)F)cccc3c2-c2ccncc2)cc1 [GW514784],0%
16,Cc1cccc(-c2nc(Nc3ccc4ncsc4c3)c3ccccc3n2)n1 [GW867588],15%

# Tested on: T2, ASK2
# T2 construct: gene MAP3K6
# Details: concentration: 1 μM, replicates: in singlicate; n = 1
row,Structure (SMILES),%Inh
1,Cc1c2ccc(N(C)c3ccnc(Nc4cccc(S(N)(=O)=O)c4)n3)cc2nn1Cc1ccccc1.Cl.Cl [GW787226],0%
2,Fc1ccc(-c2ncn(CCCN3CCOCC3)c2-c2cccnc2)cc1 [SB-211743],0%
3,COc1ccc(Nc2ncc(C#N)c(Nc3ccccc3C(N)=O)n2)cc1N1CCN(C)CC1.Cl [GSK1558669],22%
4,O=c1cc(N2CCOCC2)nc2n(Cc3cccc4ccccc34)ccn12 [GSK2333389],15%
5,CCc1nc(-c2cccc(C)c2)c(-c2ccnc(NCc3ccccc3)c2)s1,0%
6,O=C(NCCNc1ccnc(Nc2ccc(F)cc2)n1)c1cc2ccccc2s1 [GSK1379874],0%
7,O=C(NCCNc1ccnc(Nc2ccc(F)cc2)n1)Nc1ccccc1F [GSK1379880],0%
8,CN(C(=O)c1ccc(-c2cc(-c3c[nH]nc3-c3ccccn3)ccn2)cc1)C1CCOCC1 [GW810083],0%
9,O=C(Nc1n[nH]c2cc(-c3cccc(F)c3)ccc12)C1CC1 [SB-735464],22%
10,Cc1nnc(-c2ccc(C)c(-c3ccc(C(=O)Nc4ccc(NS(C)(=O)=O)cc4)cc3)c2)o1 [GW702865],0%
11,COc1ccc(S(=O)(=O)NC2CCN(c3cc(C)nc(Nc4cccc(C#N)c4)n3)CC2)cc1.O=C(O)C(F)(F)F [GSK1653539],0%
12,O=C(NOCC1CC1)c1ccc(F)c(F)c1Nc1ccc(I)cc1Cl,0%
13,COc1cc2c(cc1OC[C@@H](O)CO)ncc1c3ccc(C#N)cc3[nH]c21,0%
14,NS(=O)(=O)CCc1cccc(Nc2nccc(-c3c(-c4cccc(NC(=O)c5c(F)cccc5F)c4)nn4ccccc34)n2)c1 [GSK336735],0%
15,COc1ccc(CNC(=O)NC2CCN(c3ccnc(Nc4ccc(OC)cc4)n3)C2)cc1 (stereo not shown) [GSK1379727],0%
16,c1ccc(-c2cc(-c3c[nH]nc3-c3ccccn3)ccn2)cc1 [GW576604],0%
17,Cn1cc(-c2ccc3c(c2)CCN3C(=O)Cc2ccccc2Cl)c2c(N)ncnc21 [GSK2608885],0%

row,Structure (SMILES),%Inh
1,Cc1nnc(-c2ccc3ncc(-c4ccc(S(C)=O)cc4)n3c2)o1 (stereo not shown),9%
2,Cc1ccc(NC(=O)c2ccnc(N3CCN(C)CC3)c2)cc1-c1ccc(C(=O)NCC2CC2)cc1 [GW775604],0%
3,CN(C1=C(c2ccccc2)C(=O)NC1=O)c1ccccc1 [SB-334860],0%
4,Cc1ccc(C(=O)NCC(N)=O)cc1-n1c(C)cc(OCc2ccc(F)cc2F)c(Br)c1=O,0%
5,NCC(NC(=O)c1cc(-c2cn[nH]c2)c(-c2ccnc3[nH]ccc23)s1)c1ccccc1.O=C(O)C(F)(F)F.O=C(O)C(F)(F)F (stereo not shown) [GSK1325775],23%
6,CNc1ncnc2[nH]ncc12 [SKF-18355],0%
7,CCCCCc1nc2c(N)ncnc2n1CCCCC [SKF-97255],0%
8,C[C@@H](Oc1cc(-n2cnc3ccc(NC(=O)NC(C)(C)C)cc32)sc1C(N)=O)c1ccccc1Cl [GSK346294],0%
9,Cl.Oc1cccc(Nc2ccnc3cc(-c4ccncc4)ccc23)c1 [GW494601],0%
10,O=C1NC(=O)C(N2CCc3ccccc32)=C1c1cccc(Cl)c1 [SB-408010],0%
11,Cc1cn2c(=O)cc(N3CCOCC3)nc2n1Cc1cccc(Cl)c1Cl [GSK2334006],3%
12,Cl.Cl.Cl.Fc1ccc(-c2ncn(C3CCNCC3)c2-c2ccnc(Nc3ccccc3)n2)cc1 [SB-238039],0%
13,N#Cc1c(N2CCOCC2)sc(-c2ccn[nH]2)c1-c1ccc(Cl)cc1,0%
14,CC(=O)Nc1ccc(COc2ccc(Nc3ccnc4cc(-c5ccccn5)ccc34)cc2)cc1.Cl [GW440148],0%
15,O=c1cc(N2CCOCC2)nc2n(Cc3cccc(C(F)(F)F)c3)ccn12 [GSK2297543],0%
16,Fc1ccc(-c2nn3c(OCC(F)(F)F)cccc3c2-c2ccncc2)cc1 [GW514784],0%
17,Cc1cccc(-c2nc(Nc3ccc4ncsc4c3)c3ccccc3n2)n1 [GW867588],20%

# Reference: PMC5540273 (PLoS ONE, 2017)
